This is an account of results in PubChem BioAssay (NCATS).

Inconclusive results are not listed. Unmarked numbers belong to inactive results. Calls of active or inactive are those of the source. Calls follow the shape of the dose curve; as a rule, active = well fitted curve in the direction sought with a large enough effect; inconclusive = small, poorly fitted or top-dose-only effect, or another doubt; inactive = no such curve, though single readings can be large; an effect the other way counts as inactive or inconclusive. Where a SMILES comes first, the peptide text is derived from it. The star is where a group is joined. Hexanoyl = CCCCCC(=O)*
% is scaled to controls: 0 for no effect and ±100 for the full control effect.

One test in a line: HepG2 cells viability qHTS for Zika virus inhibitors (AID 1347168). Conditions: Zika counter-screen; series mostly up to 45.9 µM; activity change, negative = cytotoxicity: at the top concentration. In short, it runs like this: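 To flag cytotoxic protease inhibitors, viability is measured by ATP-dependent luminescence (CellTiter Glo) after cells attached overnight receive compound for 24 to 48 hours in DMEM with 4% FBS.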
`O=C1NC(=O)/C(=C/c2cccc(C(F)(F)F)c2)S1`: the “activity change, negative = cytotoxicity” value is -2.82%. Take `COc1cccc(OC)c1-c1cc(C(=O)N[C@@H](CC(C)C)C(=O)O)nn1-c1ccnc2cc(Cl)ccc12`: the “activity change, negative = cytotoxicity” value was 4.7%.

As for `CC1(C)CC=C(c2cnc3ccccc3c2)c2cc(C(=O)Nc3ccc(C(=O)O)cc3)ccc21`, the “activity change, negative = cytotoxicity” value is 19.1%. As to `O=C(Nc1ccccc1)Nc1ccc(-c2ccc(C(=O)C3CCCC3C(=O)O)cc2)cc1` (centres undefined), the “activity change, negative = cytotoxicity” value was -0.184%. Regarding `CC1C(O)C(O)C2C(C(=O)OCCc3ccc(O)cc3)=COC(O[C@@H]3O[C@H](CO)[C@@H](O)[C@H](O)[C@H]3O)C12` (some centres undefined), the “activity change, negative = cytotoxicity” value is -6.98% [at 26.9 µM].

As to `Cc1ccc([C@@H]2CC=C(C(=O)O)[C@H](c3ccc(C(C)(C)C)cc3)N2S(=O)(=O)c2ccc(C)cc2)cc1`, the “activity change, negative = cytotoxicity” value is 2.49%. For `C/C(=C\CC/C(C)=C/CC[C@]1(C)CCc2cc(O)cc(C)c2O1)CC/C=C(\C)C(=O)O`, the “activity change, negative = cytotoxicity” value is 2.43% [at 26.9 µM].

A further test can be described thus: Tertiary RLuc qRT-PCR qHTS assay for Zika virus inhibitors (AID 1347169). Also: nearly all actives have a fitted effect of over 55% in size. Also: potency is read from the fitted curve at half-maximal effect. As to activity change, negative = inhibition: top concentration of the series differs between compounds. Conditions: infected Vero cells, reporter luminescence, 48-72 h; series mostly up to 45.9 µM; activity change, negative = inhibition: at the top concentration. In short, it runs like this:
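Vero cells (1,000/well) infected with recombinant ZIKV-RLuc (Cambodian) at MOI 1-2 after compound addition, 48-72 hrs at 37 degrees C. Live-cell Renilla luciferase substrate added; luminescence read after 1-1.5 hrs.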
In general terms: In qPCR the cycle at which signal appears reflects the starting amount.
As to `CCC(C)/C=C(C)/C=C/C1=CC2=CC(=O)C(C)(O)C(OC(C)=O)C2CO1` (centres undefined), the “activity change, negative = inhibition” value was -20.6% [at 26.6 µM].

Consider `COc1cc(CCCO)ccc1O[C@@H]1O[C@H](CO)[C@@H](O)[C@H](O)[C@H]1O`, for which the “activity change, negative = inhibition” value was 56.1% [at 26.6 µM]. On to `O=C(O)CC/C=C\C[C@H]1CO[C@@H](c2ccccc2Cl)O[C@H]1c1ccccc1O`, for which the “activity change, negative = inhibition” value was -58.7%. With `O=C1NC(=O)/C(=C/c2cccc(C(F)(F)F)c2)S1`, the Potency was 18.6 µM (active).

With `COc1cccc(OC)c1-c1cc(C(=O)N[C@@H](CC(C)C)C(=O)O)nn1-c1ccnc2cc(Cl)ccc12`, the “activity change, negative = inhibition” value was -54.8%.

On to `CC1(C)CC=C(c2cnc3ccccc3c2)c2cc(C(=O)Nc3ccc(C(=O)O)cc3)ccc21`, for which the “activity change, negative = inhibition” value is -1.7%.

On to `O=C(Nc1ccccc1)Nc1ccc(-c2ccc(C(=O)C3CCCC3C(=O)O)cc2)cc1` (centres undefined), for which the “activity change, negative = inhibition” value is -25.7%. With `CC1=C2CC3C(CCC3(C)O)C(C)(O)CC2OC1=O` (centres undefined), the “activity change, negative = inhibition” value was 14.8%.

Regarding `CCCCCC(=O)N1CCC[C@H]1C(=O)N[C@@H](Cc1ccc(O)cc1)C(=O)OC` (Hexanoyl-Pro-Tyr-OMe), the “activity change, negative = inhibition” value was 11.2%.

`CC1C(O)C(O)C2C(C(=O)OCCc3ccc(O)cc3)=COC(O[C@@H]3O[C@H](CO)[C@@H](O)[C@H](O)[C@H]3O)C12` (some centres undefined): the “activity change, negative = inhibition” value is -14.2% [at 26.6 µM]. For the compound `COc1ccc(C2C(C(=O)O)C(C(=O)O)C2c2ccc(OC)cc2O[C@@H]2O[C@H](CO)[C@@H](O)[C@H](O)[C@H]2O)c(O[C@@H]2O[C@H](CO)[C@@H](O)[C@H](O)[C@H]2O)c1` (some centres undefined), the “activity change, negative = inhibition” value was -27.4% [at 14.8 µM]. Regarding `CC1(C)CC[C@]2(C(=O)O)CC[C@]3(C)C(=CCC4[C@@]5(C)CC[C@H](O[C@@H]6O[C@H](C(=O)O)[C@@H](O)[C@H](O)[C@H]6O)C(C)(C)C5CC[C@]43C)C2C1` (some centres undefined), the Potency was 9.79 µM (active). For the compound `CO[C@H]1c2cc(C(C)C)c(O)c(O)c2[C@@]23CCCC(C)(C)C2[C@@H]1OC3=O` (some centres undefined), the “activity change, negative = inhibition” value is -15% [at 26.6 µM]. On to `Cc1ccc([C@@H]2CC=C(C(=O)O)[C@H](c3ccc(C(C)(C)C)cc3)N2S(=O)(=O)c2ccc(C)cc2)cc1`, for which the Potency was 18.6 µM (active). With `CC1(C)[C@H]2C[C@H](C/C=C\CCCC(=O)O)[C@@H](NC(=O)c3csc4ccc(O)cc34)[C@@H]1C2`, the “activity change, negative = inhibition” value was -1.99%. Consider `CC(C)=CCC[C@@](C)(O)[C@H]1CC[C@]2(C)[C@@H]1[C@H](O)CC1[C@@]3(C)CC[C@H](O[C@@H]4O[C@H](CO)[C@@H](O)[C@H](O)[C@H]4O[C@@H]4O[C@H](CO)[C@@H](O)[C@H](O)[C@H]4O)C(C)(C)[C@@H]3CC[C@]12C` (some centres undefined), for which the “activity change, negative = inhibition” value was -0.531% [at 14.8 µM]. Take `CSCC[C@H](NC(=O)[C@H](CO)NC(=O)[C@H](CCC(=O)O)NC(C)=O)C(=O)N[C@H](C=O)CC(=O)O` (Ac-ESMD-aldehyde): the activity change, negative = inhibition is -0.374% [at 5.25 µM]. For the compound `C/C(=C\CC/C(C)=C/CC[C@]1(C)CCc2cc(O)cc(C)c2O1)CC/C=C(\C)C(=O)O`, the “activity change, negative = inhibition” value was -6.46% [at 26.6 µM].

With `COc1cc2c(c(OC)c1O)C(c1ccc(O)cc1)C1C(=O)OC3C(COC(=O)C1=C2)OC(CO)(OC1OC(COC(=O)/C=C/c2ccc(OC4OC(C)C(O)C(O)C4O)cc2)C(O)C(O)C1O)C3O` (centres undefined), the “activity change, negative = inhibition” value was 18.5% [at 14.8 µM]. For `O=C(/C=C/c1ccccc1)OC[C@H]1O[C@@H](OC(=O)c2cc(O)c(O)c(O)c2)[C@H](O)[C@@H](O)[C@@H]1O`, the “activity change, negative = inhibition” value is -12.9% [at 26.6 µM].

A short description of a further test: OV-KATE Cancer Cell Toxicity qHTS against the NCATS CANVASS Library (AID 1347345). Conditions: OV-KATE cells viability, CellTiter-Glo luminescence, 72 h; series mostly up to 38.3 µM; activity change, negative = cytotoxicity: at the top concentration. In short, it runs like this:
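Quantitative HTS format: an 11-concentration series was applied to 1000 cells/well following a 4-hour attachment. Cultures ran 72 hours before ATP luminescence detection by CellTiter-Glo.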
A general note: qHTS replaces the single test concentration by a dilution series.
Regarding `CC(C)c1ccc2c(c1)CCC1[C@](C)(C(=O)O)CCC[C@]21C` (some centres undefined), the “activity change, negative = cytotoxicity” value is 1.83%. In the case of `O=C(/C=C/C=C/c1ccc2c(c1)OCO2)N1CCCCC1`, the “activity change, negative = cytotoxicity” value was -16% [at 76 µM]. `C/C(=C\CC/C(C)=C/CC[C@]1(C)CCc2cc(O)cc(C)c2O1)CC/C=C(\C)C(=O)O`: the “activity change, negative = cytotoxicity” value was 1.62%.

Take `CC(=O)O[C@H]1C[C@@]2(C)[C@@H](CC[C@H]3[C@@]4(C)C=CC(=O)[C@@H](C)[C@@H]4[C@H](OC(C)=O)C(=O)[C@@]32C)/C1=C(\CCC=C(C)C)C(=O)O`: the “activity change, negative = cytotoxicity” value is -8.28%.

The next test is described as follows: UWB1.289 Cancer Cell Toxicity qHTS against the NCATS CANVASS Library (AID 1347347). Also: nearly all actives have a fitted effect of over 60% in size. The settings on record: UWB1.289 viability, CellTiter-Glo luminescence, 72 h; series mostly up to 38.3 µM; activity change, negative = cytotoxicity: at the top concentration. From the text:
Natural products and their derivatives continue to be wellsprings of nascent therapeutic potential. However, many laboratories have limited resources for biological evaluation, leaving their previously isolated or synthesized compounds largely or completely untested. To address this issue, the Canvass library of natural products was assembled (https://tripod.nih.gov/canvass), in collaboration with academic and industry researchers, for quantitative high-throughput screening (qHTS) across a diverse set of cell-based and biochemical assays. The pure (>85% purity by liquid chromatography/mass spectrometry [LC/MS]) Canvass library of 346 natural products were submitted by 45 academic laboratories and companies around the world. We collected pure natural products to circumvent deconvolution and structure elucidation due to time and resource limitations. The library was formatted into 1536-well plates and evaluated in 50 qHTS (in an 11-pnt concentration series) bioassays with broad scope of disease-relevant mechanisms. The resulting data set from 50 different assays was then systematically analyzed to identify overall trends and specific natural products with interesting biological activities. Reported herein are the results of each individual qHTS and their corresponding assay protocol. National Center for Advancing Translational Sciences (NCATS), Rockville, MD National Institute of Health (NIH), Bethesda, Maryland
Cancer Cell Toxicity protocol for cell lines COV-362, OV-KATE, OV-SAHO, UWB1.289, UWB1.289-WTBRCA1, HEK-293, HPAF-II, Panc-1005, SW1088, or U-118MG. 1. In a 1536 well, white solid bottom tissue culture plates (Corning 7494), corresponding cells (COV-362, OV-KATE, OV-SAHO, UWB1.289, UWB1.289-WTBRCA1, HEK-293, HPAF-II, Panc-1005, SW1088, or U-118MG) were dispensed in each well at a final concentration of 1000 cells / well (6uL volume) using the Multidrop Combi (Thermo Fisher Scientific) dispenser. 2. […] Luminescence signal was acquired via the ViewLux plate reader (PerkinElmer) using a clear filter, 2 second exposure and 2x binning settings.
`CC(C)c1ccc2c(c1)CCC1[C@](C)(C(=O)O)CCC[C@]21C` (some centres undefined): the “activity change, negative = cytotoxicity” value is 1.19%. On the same count and under the same terms, for `C/C(=C\CC/C(C)=C/CC[C@]1(C)CCc2cc(O)cc(C)c2O1)CC/C=C(\C)C(=O)O` the value was -20.4%; for `CC(=O)O[C@H]1C[C@@]2(C)[C@@H](CC[C@H]3[C@@]4(C)C=CC(=O)[C@@H](C)[C@@H]4[C@H](OC(C)=O)C(=O)[C@@]32C)/C1=C(\CCC=C(C)C)C(=O)O`, -9.11%.
